The values below come from PubChem BioAssay AID1851 (National Center for Advancing Translational Sciences (NCATS), 2009).

“And” between values parts separate entries of the source, which are not always exact repeats. Identical values can stand only once. The campaign covered roughly 16,000 compounds. About 5,100 (32%) were called active. Another 25% or so got no clear call; they are omitted. The list shows a part of the results. Values without a mark were called inactive. The call rests on the fitted dose curve; in most records, active means well fitted curve in the direction sought with a large enough effect; inconclusive means small, poorly fitted or top-dose-only effect, or effect the other way; inactive means no such curve, though single readings can be large or run the other way.
On the % scale 0 is the no-effect control and ±100 the full control effect.

The target of the test is Cytochrome P450 3A4 (Homo sapiens) (UniProt P08684). Briefly: Cytochrome panel assay with activity outcomes. As to conditions: recombinant CYP, pro-luciferin dealkylation, luminescence, p450-cyp3a4; series mostly up to 57.1 µM; activity, negative = inhibition: at the top concentration.
Chain of Cytochrome P450 3A4 (Homo sapiens) (P08684 whole entry, looked up): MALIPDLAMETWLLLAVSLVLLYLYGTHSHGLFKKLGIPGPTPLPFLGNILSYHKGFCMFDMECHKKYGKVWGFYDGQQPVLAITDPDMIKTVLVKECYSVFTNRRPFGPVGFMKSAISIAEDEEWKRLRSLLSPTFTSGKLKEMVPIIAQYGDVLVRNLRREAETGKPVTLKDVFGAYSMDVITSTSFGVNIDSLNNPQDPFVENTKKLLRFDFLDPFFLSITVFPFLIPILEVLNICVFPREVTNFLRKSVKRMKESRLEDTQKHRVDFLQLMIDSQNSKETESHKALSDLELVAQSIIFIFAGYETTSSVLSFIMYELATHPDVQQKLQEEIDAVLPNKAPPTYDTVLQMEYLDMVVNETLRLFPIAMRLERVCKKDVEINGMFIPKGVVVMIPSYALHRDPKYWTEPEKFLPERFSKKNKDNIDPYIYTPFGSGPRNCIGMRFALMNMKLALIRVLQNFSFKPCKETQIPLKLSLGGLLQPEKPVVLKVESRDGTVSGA
In the case of `COc1ccccc1CNc1nc(-c2ccc(N(C)C)cc2)nc2ccccc12`, the AC50 (usually the midpoint of the concentration-response curve, whichever way the signal moves) was 3.16 µM (active).
On the same count and under the same terms, the value for `O=C(N/N=C\c1ccc(-c2ccccc2[N+](=O)[O-])o1)C1COc2cc3ccccc3cc2O1` (centres undefined) was 17.8 µM (active).
As for `CCN1CCN(c2nc3c(c(=O)[nH]c(=O)n3C)n2CCCSc2ncccn2)CC1`, the “activity, negative = inhibition” value is 1.03%.
For `CC(=O)Nc1nc(NC(C)=O)c2[nH]c(CO)nc2n1`, the activity, negative = inhibition is -3.45% [at 11.4 µM].
For the compound `Cn1c(-c2sc(=S)n(-c3ccccc3)c2N)nc2ccccc21`, the AC50 was 4.47 µM (active).
Regarding `O=C(O)c1ccc(OCc2ccccc2)c(Cl)c1`, the activity, negative = inhibition is -32.8% [at 11.4 µM].
For the compound `NCCSS(=O)(=O)CCN`, the activity, negative = inhibition was 5.43% [at 11.4 µM].
Consider `COc1cccc([C@@H]2Oc3ccc(OC)cc3/C(=N/OC[C@@H](O)COCc3ccco3)[C@@H]2O)c1`, for which the AC50 is 3.16 µM (active).
Take `O=C1[C@H]2[C@H]3[C@H](O)[C@H](O)C/C(=N/OC[C@@H](O)COCc4ccco4)[C@@H]3CC[C@@H]2C(=O)N1Cc1ccccc1`: the AC50 is 3.16 µM (active).
As to `CCOC(=O)c1nc(N)sc1C(=O)OCC`, the “activity, negative = inhibition” value is -9.41%.
On to `O=C(O)CONC(=O)c1cc(OCC(F)(F)F)ccc1OCC(F)(F)F`, for which the “activity, negative = inhibition” value was -2.97%.
Consider `C#CCSc1nnc(-c2sc(-c3ccccc3)nc2C)n1C`, for which the AC50 was 1 µM (active).
As to `Cc1ccc(/C=N\NC(=O)c2cc(OCC(F)(F)F)ccc2OCC(F)(F)F)cc1`, the “activity, negative = inhibition” value was -21.6%.
For `Cc1noc(C)c1-c1nccc(NCc2cccs2)n1`, the AC50 is 15.8 µM (active).
As for `COc1ccc(/C=C/C(=O)Nc2nc(C)cc(C)n2)cc1OC`, the activity, negative = inhibition was 2.05% [at 2.29 µM].
Consider `O=S(=O)(c1cnccc1N1CCN(/N=C/c2ccccc2)CC1)N1CCCCC1`, for which the AC50 is 0.891 µM (active).
In the case of `COc1ccc(-n2c(=O)c(-c3ccc(Cl)cc3)nc3cnc(N4CCOCC4)nc32)cc1`, the “activity, negative = inhibition” value is -5.16%.
In the case of `COc1ccc(-n2c(C)nn(C)c2=O)cc1`, the “activity, negative = inhibition” value is -13.8%.
As to `CCn1ccc(C(=O)NC2C(=O)N3C(C(=O)O)=C(C)CSC23)n1` (centres undefined), the “activity, negative = inhibition” value is -0.674%.
Turning to `NS(=O)(=O)c1cc2c(cc1Cl)N[C@H](Cc1ccccc1)NS2(=O)=O`, the activity, negative = inhibition was -18.4% [at 11.4 µM].
Turning to `CCC(=O)NCCNC(=O)c1c(SC)nsc1SC`, the “activity, negative = inhibition” value is -11.1%.
In the case of `N#C/C(=C/c1cccc(C(F)(F)F)c1)c1nc(CCN2C(=O)c3ccccc3C2=O)cs1`, the AC50 was 5.01 µM (active).
In the case of `N#CC(c1ccc(Cl)cc1)c1nc2ccccc2nc1C(F)(F)F` (centres undefined), the activity, negative = inhibition is 15.3% [at 2.29 µM].
Consider `COc1ccc(NC(=O)c2ccc(C(=O)c3cc(OC)ccc3OC)cc2)cc1`, for which the “activity, negative = inhibition” value is -14.7%.
Regarding `CC(=O)OC[C@@H]1O[C@@H](O/N=C2/C[C@@H](O)[C@@H](O)[C@@H]3[C@@H]4C(=O)N([C@@H](C)c5ccccc5)C(=O)[C@H]4CC[C@H]23)[C@H](OC(C)=O)[C@H](OC(C)=O)[C@@H]1OC(C)=O`, the “activity, negative = inhibition” value is -29.1% [at 11.4 µM].
In the case of `COc1cccc(-c2nccc(NCc3cnc(C)cn3)n2)c1`, the AC50 was 6.31 µM (active).
As for `CC(C)(C)NS(=O)(=O)c1ccc(NC(=O)C(Sc2ccccc2)c2ccccc2)cc1` (centres undefined), the AC50 is 14.1 µM (active).
On to `C/C(=N\Nc1ccc([N+](=O)[O-])cc1)c1cccc(N)c1`, for which the AC50 is 3.55 µM (active).
In the case of `COc1cccc([C@H]2Oc3ccc(OC)cc3/C(=N\O[C@@H](C)c3cn([C@H](CO)Cc4ccccc4)nn3)[C@@H]2O)c1`, the AC50 was 3.16 µM (active) and 3.98 µM (active).
`CC(C)(C)C1CCc2c(C(=O)N/N=C/c3cccs3)csc2C1` (centres undefined): the activity, negative = inhibition is 5.34% [at 2.29 µM].
In the case of `O=C(NCC1CCCO1)C1CCC(=O)N1CCc1ccccc1` (centres undefined), the “activity, negative = inhibition” value was -13.8%.
In the case of `CCc1ccc(C(C(=O)NCc2ccc(OC)cc2)N(CCOC)C(=O)Cc2cccs2)cc1` (centres undefined), the concentration at half-maximal activity (AC50) was 1 µM (active).
Turning to `CC(C)(CO)N1CCN(C(=S)Nc2ccccc2)CC1`, the activity, negative = inhibition was -8.25% [at 11.4 µM].
For `Cc1cc2nnc(SCCCCN3C(=O)c4ccccc4C3=O)n2c2ccccc12`, the AC50 is 6.31 µM (active).
Consider `CC(C)OCCCN1C(=O)c2ccccc2C1C(=O)NC1CCCCC1` (centres undefined), for which the AC50 was 12.6 µM (active).
With `CCn1c(CCNC(=O)c2ccccc2Cl)n[nH]c1=S`, the “activity, negative = inhibition” value was -19.4%.
With `S=C(NCc1ccco1)N1CCN(Cc2ccco2)CC1`, the activity, negative = inhibition was -5.09% [at 2.29 µM].
Turning to `CS(=O)(=O)Nc1cccc(-c2ccc3ncnc(NCCN4CCOCC4)c3c2)c1`, the half-maximal activity concentration (AC50) was 15.8 µM (active).
As to `NC(=NCCC[C@H](N)C(=O)O)NO`, the “activity, negative = inhibition” value is -2.65%.
For `Cn1c(C(=O)NCC2CCCO2)cc2c(=O)n3ccccc3nc21` (centres undefined), the “activity, negative = inhibition” value was 12.1%.
Same read-out and setting: next, `COCC(=O)N1CCC2(CCCN(C(=O)Nc3cccc(C#N)c3)C2)CC1`: -14.3%.
With `COc1ccc(C(=O)c2cnc3ccccc3c2-c2ccccc2)cc1`, the AC50 was 12.6 µM (active).
`CC(C)(C)C(=O)NNC(=O)CCCOc1ccc(Cl)cc1Cl`: the “activity, negative = inhibition” value was -26.2%.
With `COc1ccc(N(C(=O)COc2ccccc2OC)S(=O)(=O)c2ccc(C)cc2)cc1`, the AC50 is 25.1 µM (active).
